# Measured values: PubChem BioAssay AID2235 (The Scripps Research Institute Molecular Screening Center, 2010)
# Among all 320,000 compounds or so, about 2,800 (0.88%) were called active. Shown is part of a subset that was picked to be rich in actives. Unmarked numbers belong to inactive results.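 How the source made its calls: active means inhibition above the mean inhibition of all tested compounds plus 3 SD, computed separately for each screening campaign (cut at about 15% in these data); inactive means the rest.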
# Biological target: Serine/threonine-protein phosphatase PP1-alpha catalytic subunit (Homo sapiens) (UniProt P62136)
# Experiment: PP1-alpha phosphatase inhibitors, primary screen, counter-screen for PP5 inhibitor project, biochemical, fluorescence, OMFP substrate, single point (AID 2235)
# Conditions: purified PP1alpha, at 6.7 µM, stronger effect = higher value
# Serine/threonine-protein phosphatase PP1-alpha catalytic subunit (Homo sapiens), sequence (P62136 whole entry, looked up): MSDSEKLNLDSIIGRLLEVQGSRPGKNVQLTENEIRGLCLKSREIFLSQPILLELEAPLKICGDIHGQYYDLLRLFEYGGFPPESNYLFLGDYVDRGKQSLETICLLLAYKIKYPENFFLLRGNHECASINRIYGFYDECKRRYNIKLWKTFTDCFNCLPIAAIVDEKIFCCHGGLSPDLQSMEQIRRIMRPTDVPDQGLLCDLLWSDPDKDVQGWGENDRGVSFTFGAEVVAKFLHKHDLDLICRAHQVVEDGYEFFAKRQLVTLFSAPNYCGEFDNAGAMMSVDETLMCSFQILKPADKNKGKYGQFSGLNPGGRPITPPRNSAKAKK
row,SMILES,inhibition
1,O=C1C2N=NN(CC(=O)N3N=C(c4cccc5ccccc45)CC3c3ccccc3)C2C(=O)N1c1ccccc1 (stereo not drawn),30.5% (active)
2,CCCNC(=O)c1ccc(N2CCC3(CC2)CC(c2ccc(Cl)cc2)=NO3)c([N+](=O)[O-])c1,-4.68%
3,COc1cccc(C2Nc3cccc4cccc(c34)N2)c1,3.61%
4,CCn1c(SCC(=O)Nc2ccc(Br)cc2)nc2sc3c(c2c1=O)CCN(C)C3,3.91%
5,CN1C(=O)/C(=C\c2ccc(-c3ccccc3)o2)SC1=S,-2.09%
6,COc1ccc(/C=C/C(=O)OCC(=O)NCc2cccs2)cc1OC,-2.5%
7,Cc1cc(C)nc(N/N=C/c2c(CO)cnc(C)c2O)n1,1.96%
8,O=C(NCc1ccccn1)c1ccc2nc(-c3ccco3)c(-c3ccco3)nc2c1,31.1% (active)
9,Oc1c(CN2CCN(c3ccc(F)cc3)CC2)cc(Cl)c2cccnc12,35.2% (active)
10,C/C(=N\c1nc2ccccc2n1C)c1cc(Cl)ccc1O,22% (active)
11,COc1cc(NC(=O)CSc2nnc3ccc(-c4ccncc4)nn23)cc(OC)c1,-2.13%
12,COc1ccc(-c2nn(-c3ccccc3)cc2/C=C2/SC(=S)N(CCCC(=O)O)C2=O)c(C)c1,23.3% (active)
13,O=C(CC(c1ccccc1)c1cc(Cl)ccc1O)NCCN1CCOCC1 (stereo not drawn),-1.01%
14,CCO/N=C(/C)c1c(O)cc(-c2ccccc2)n(-c2ccccc2)c1=O,-2.6%
15,CC(C)(C)c1ccc(Oc2ccc(N)cc2)cc1,1.18%
16,O=C(NCCN1CCOCC1)c1cc(-c2cccs2)nc2ccccc12,-5.13%
17,O=C(Nc1ccc(S(=O)(=O)NCC2CCCO2)cc1)c1ccc(F)cc1 (stereo not drawn),1.04%
18,Cc1cc(-c2csc(N)n2)c(C)n1Cc1ccccc1,14.8%
19,COC(=O)c1ccc(-c2c(-c3ccccc3)ncc3cc(OC)c(OC)cc23)cc1,1.2%
20,COc1cc(/C=C/C(=O)OCC(=O)NC(=O)NCc2ccccc2)ccc1OCC#N,-4.2%
21,CCCc1nnc(NC(=O)CCC(=O)N2CCN(S(=O)(=O)c3ccc(OC)cc3)CC2)s1,-4.44%
22,Cc1ccnc(N2CCN(C(=O)CSc3nc4ccccc4nc3N3CCCCC3)CC2)c1,2.11%

row,SMILES,inhibition
1,Cc1nc(Cl)cc(N/N=C/c2ccccc2)n1,-6.15%
2,CCCCn1c(N)c(N(CCOC)C(=O)c2cccc(OCc3ccccc3)c2)c(=O)[nH]c1=O,-1.96%
3,COc1ccccc1NC(=O)CSc1nnc(C)n1CC1CCCO1 (stereo not drawn),-1.67%
4,COc1ccc2c(c1)c(C(=O)N/N=C/c1cccs1)c(C)n2C,-3.65%
5,COc1cc(S(=O)(=O)N2CCOCC2)ccc1NC(=O)COc1ccc(N(C)S(=O)(=O)c2ccc(C)cc2)cc1,5.5%
6,Cn1c(Nc2cccc(Cl)c2)nc2ccccc21,-3.75%
7,COc1ccc(CN2CCN(Cc3ccc(OC)c(OC)c3OC)CC2)cc1,-0.69%
8,CCOC(=O)C1=C(CCc2ccccc2)NC(=O)NC1c1ccc2ccccc2c1 (stereo not drawn),9.37%
9,COCC(C)NC(=O)COc1nncc2ccccc12 (stereo not drawn),-1.71%
10,O=C(COC(=O)Cc1ccccc1F)NNC(=O)c1ccc(Cl)cc1,-4.59%
11,O=C1CC(c2ccccc2)=NN1c1ccc([N+](=O)[O-])cc1,15.4% (active)
12,CCCCCCCCCCOC(=O)Cn1c(COc2ccc(C)cc2)[n+](C)c2ccccc21,44.7% (active)
13,Cc1ncc(CO)c(/C=N/NC(=O)c2cccc(S(=O)(=O)N3CCCC3)c2)c1O,2.87%
14,O=C(NCc1ccccc1)C(c1cccnc1)N(C(=O)c1csnn1)c1ccc(F)cc1 (stereo not drawn),8.74%
15,C1CC1Cc1noc(CN2CCN(CC3CC3)CC2)n1,-4.45%
16,COC(=O)Cn1cc(/C=C/[N+](=O)[O-])c2ccccc21,-3.58%
17,Cc1nn(-c2ccc([N+](=O)[O-])cc2)c(N)c1-c1ccccc1,-0.19%
18,COc1ccc(-c2nnc(SCC(=O)Nc3cccnc3Cl)n2C)cc1,-4.29%
19,CC(C)(C)C(=O)NC(NC(=S)Nc1ccc(S(N)(=O)=O)cc1)C(Cl)(Cl)Cl (stereo not drawn),1.25%
20,Cc1ccc(-c2cc(C(=O)Nc3nn[nH]n3)c3ccccc3n2)c(C)c1,21.8% (active)
21,Cc1cc(NC(=O)OC(C)C)ccc1-c1ccc(NC(=O)OC(C)C)cc1C,-5.37%
22,NNC(=O)c1cnn(-c2ccccc2)c1C(F)(F)F,0.34%

row,SMILES,inhibition
1,COC(=O)N1CN(C(=O)OC)CN(C(=O)OC)C1,-3.93%
2,Cc1ccc(NC(=O)NC(=O)N(C2CCCCC2)S(=O)(=O)c2ccccc2)cc1,0.85%
3,O=C(O)CC(CC(=O)N1CCOCC1)c1ccccc1 (stereo not drawn),-2.86%
4,Cc1cccc(COc2ccccc2/C=N/Nc2ccc([N+](=O)[O-])cc2)c1,6.78%
5,COc1ccc(C)cc1Nc1n[n+](-c2ccccc2)c(-c2cccc(Cl)c2Cl)s1,15.2% (active)
6,CC(C)CCSc1ncnc2c1oc1nc3c(cc12)COC(C)(C)C3,-3.04%
7,CN(C)/C=C(/C(=O)c1ccc(Cl)cc1)S(=O)(=O)c1ccccc1,0.05%
8,COc1ccccc1NS(=O)(=O)N(C)C,6.89%
9,CCCCn1c(SCc2ncc(-c3ccccc3)o2)nc2cc(S(N)(=O)=O)ccc21,17.9% (active)
10,CC(Sc1nnnn1C)C(=O)NC(=O)NC1CCCCC1 (stereo not drawn),10.8%
11,CC1(C)C2CC=C(/C=N/NC(=O)c3ccc(Cl)cc3)C1C2 (stereo not drawn),0.59%
12,CCOC(=O)C1=C(O)/C(=C/c2ccc(OCC(=O)Nc3ccc(C)cc3)cc2)N=C1C,15.1%
13,Cc1cccnc1NC(=O)c1cccc(S(=O)(=O)N2CCN(c3ccc(F)cc3)CC2)c1,-3.22%
14,CCCCn1c(SCC(=O)N2CCC(C(=O)OCC)CC2)nc2cc(S(N)(=O)=O)ccc21,-5.51%
15,CN1CCN(c2ccc(CNS(=O)(=O)c3cccc(F)c3)cc2)CC1,-3.01%
16,O/N=C(\c1ccc2c(c1)OCCO2)C1CCCCC1,0.46%
17,CC(=O)c1ccc(N2CCN(S(=O)(=O)c3ccc4c(c3)CC(=O)N4C)CC2)cc1,20.6% (active)
18,COCCN(CCOC)S(=O)(=O)c1ccc(/C(O)=C(\C#N)c2nc3ccccc3[nH]2)cc1,-3.73%
19,COc1cc(C2C(C(=O)c3ccc(C)o3)=C(O)C(=O)N2CCc2ccccc2)ccc1O (stereo not drawn),32.7% (active)
20,N#Cc1c(-c2ccccc2)nc(SCc2ccc([N+](=O)[O-])cc2)[nH]c1=O,9.45%
21,CCCn1c(C)cc(-c2csc(NC(=O)CCc3nc4ccccc4c(=O)[nH]3)n2)c1C,15.3% (active)
22,O=C(NC(=S)NC1CCS(=O)(=O)C1)c1cccc([N+](=O)[O-])c1 (stereo not drawn),-0.09%

row,SMILES,inhibition
1,O=C(Nc1nc(-c2ccco2)c(-c2ccco2)s1)c1ccco1,26.9% (active)
2,COc1ccc(/C=N/NC(=O)c2ccc3c(c2)OCCO3)c(OC)c1,-5.02%
3,CCOc1cc(/C=C2/N=C(c3ccc(C(C)(C)C)cc3)OC2=O)cc(Cl)c1OS(C)(=O)=O,16% (active)
4,CC(=O)c1ccc(N2CCN(C(=O)C3CCN(S(=O)(=O)c4ccc5c(c4)CC(C)N5C(=O)C4CC4)CC3)CC2)cc1 (stereo not drawn),8.74%
5,CCC(c1nnnn1C1CCCC1)N(Cc1cccs1)Cc1cc2cccc(C)c2[nH]c1=O (stereo not drawn),16.5% (active)
6,CCOc1ccc(C(O)Cn2c(=N)n(CCN3CCCCC3)c3ccccc32)cc1 (stereo not drawn),0.66%
7,CC(=O)[C@@]12O[C@@H]1C[C@H]1[C@@H]3CC[C@H]4C[C@@H](O)CC[C@]4(C)[C@H]3CC[C@@]12C,0.47%
8,CN(C(=O)CN(CCO)CC(=O)N(C)C(C)(C)Cc1ccccc1)C(C)(C)Cc1ccccc1,21.1% (active)
9,O=C(c1cc(C(=O)N2CCN(c3ccc(F)cc3)CC2)cc([N+](=O)[O-])c1)N1CCN(c2ccc(F)cc2)CC1,1.38%
10,Cc1ccc(-c2noc(CSc3nnnn3-c3ccccc3)n2)cc1,0.28%
11,COc1ccc(CCNC(=O)COC(=O)c2ccc[nH]c2=O)cc1,-2.04%
12,CCC(=O)N1CCN=C1SCc1ccc(F)cc1,-1.6%
13,CC(C)(C)NC(=O)Cn1c(SCC(=O)Nc2nccs2)nc2ccccc21,-0.87%
14,CCOc1cc(C)ccc1OCc1nnc(SCC(=O)Nc2cccc(C(=O)O)c2)n1-c1ccccc1,-6.28%
15,Cc1ccc(N2C(=O)C3C4C=CC(CC4)C3C2=O)cc1Br (stereo not drawn),-2.3%
16,CCOc1ccc(C(=O)Nc2ccc(S(=O)(=O)NCC3CCCO3)cc2)cc1OCC (stereo not drawn),-1.6%
17,CCn1c(SCC(=O)Nc2cc(C)ccc2C)nnc1-c1cnccn1,20.4% (active)
18,CCOC(=O)c1c(S(=O)(=O)Nc2ccc(CN3CCC(C)CC3)cc2)c(C)n(C)c1C,2.36%
19,CCN(CC)c1ccc(NC(=O)CN2C(=O)NC3(CCc4ccccc43)C2=O)cc1 (stereo not drawn),3.2%
20,CSc1ncccc1C(=O)Nc1ccc2c(c1)OCO2,-1.92%
21,Cc1ccc(OCC(=O)Nc2ccc(-c3nc4ncccc4o3)cc2)cc1,0.81%
22,Cc1cc(C)cc(NC(=O)Cn2cnc3c(nnn3Cc3ccc(F)cc3)c2=O)c1,8.94%
